Measured values as given in PubChem BioAssay (NCI).
The panel holds about 83,000 compounds, 20% with a hit somewhere; the sample as a whole holds those more often.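 In brief: 96-well plates, 48 h treatment, single concentration, percent growth endpoint.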 Values without a mark were called inactive. The source made the active and inactive calls. The calls were made as follows: active = growth percent below 10; inactive = the rest.

Tests used:
Test in all cases: NCI-60 one-dose screen, 48 h (100 = growth as untreated, 0 = no growth, -100 = all killed)
NCI-H23 lung = conditions: 10 µM unless noted
NCI-H226 lung = conditions: 10 µM unless noted
NCI-H322M lung = conditions: 10 µM unless noted
HOP-62 NSCLC = conditions: 10 µM unless noted
NCI-H460 lung = conditions: 10 µM unless noted
HOP-92 NSCLC = conditions: 10 µM
NCI-H522 lung = conditions: 10 µM unless noted
A549/ATCC NSCLC = conditions: 10 µM unless noted
786-0 renal = conditions: 10 µM unless noted
COLO 205 colon = conditions: 10 µM unless noted
DU-145 prostate = conditions: 10 µM unless noted
K-562 leukemia = conditions: 10 µM unless noted
MALME-3M melanoma = conditions: 10 µM unless noted
MDA-MB-231 breast = conditions: 10 µM unless noted
RXF 393 renal = conditions: 10 µM unless noted
SF-268 CNS = conditions: 10 µM unless noted
SF-295 CNS = conditions: 10 µM unless noted
UACC-257 melanoma = conditions: 10 µM unless noted
M14 melanoma = conditions: 10 µM unless noted
SF-539 CNS = conditions: 10 µM unless noted

Row | Compound | growth (NCI-H23 lung) | growth (NCI-H226 lung) | growth (NCI-H322M lung) | growth (HOP-62 NSCLC) | growth (NCI-H460 lung) | growth (HOP-92 NSCLC) | growth (NCI-H522 lung) | growth (A549/ATCC NSCLC) | growth (786-0 renal) | growth (COLO 205 colon) | growth (DU-145 prostate) | growth (K-562 leukemia) | growth (MALME-3M melanoma) | growth (MDA-MB-231 breast) | growth (RXF 393 renal) | growth (SF-268 CNS) | growth (SF-295 CNS) | growth (UACC-257 melanoma) | growth (M14 melanoma) | growth (SF-539 CNS)
1 | CN1CCN(c2ccc([N+](=O)[O-])c3no[n+]([O-])c23)CC1 | -24.1% (active) | -71.9% (active) | -24.2% (active) | -98.3% (active) | -61.4% (active) | -23.1% (active) | -92.1% (active) | -48.7% (active) | -78.6% (active) | -83.3% (active) | -27.4% (active) | -18.4% (active) | -78.8% (active) | -32.1% (active) | -92.8% (active) | -41.4% (active) | -52% (active) | -95.6% (active) | -65.2% (active) | 
2 | CCCCCCCCCCCC1CCCC(C)N1 (centres undefined) | 71.4% | 94.8% | 127% | 86.5% | 87.9% | 15.8% | -8.02% (active) | 97.2% | 67.3% | -33% (active) | 92.4% | 6.23% (active) |  | 72% | 77.7% | 73.5% | 100% | 77.3% | 95.3% | 97.5%
3 | CO[C@H](/C(C)=C/C=C/C(C)=C/c1coc(C)n1)[C@H](C)[C@H]1C[C@@H](O)[C@@]2(C)O[C@H]2/C=C/[C@@H](C)[C@@H]2C[C@@H](CC(=O)O2)C[C@H]2O[C@@H]2C(=O)O1 | 24.4% | 34.8% | 42.9% | 11.1% | 8.2% (active) |  | -33.1% (active) | 42.9% | 15.6% | -28.7% (active) | -18.9% (active) | -31.6% (active) | 15.2% | 25.9% | 13.7% | 32.5% | -13.3% (active) | 19.1% | -0.709% (active) | -19.2% (active)
4 | CC[C@](O)(C(=O)O)c1cc2n(c(=O)c1CO)Cc1cc3ccccc3nc1-2 | -22.8% (active) | -27.8% (active) | -5.59% (active) | 1.05% (active) | -6.64% (active) | -39% (active) | -50.6% (active) | -5.92% (active) | -21.9% (active) | -20.7% (active) | -30.7% (active) | -27.9% (active) | -38.2% (active) | 34.5% | 9.87% (active) | 8.53% (active) | -13.2% (active) | 0.116% (active) | -26.5% (active) | -48.2% (active)
5 | Cc1ccc(C(=O)OC(C(=O)O)C(OC(=O)c2ccc(C)cc2)C(=O)O)cc1 (centres undefined) (tested in a mixture with another compound) | 41.4% | 51.1% | 83.2% | 66.1% | 52.4% | 17.7% | 52.6% | 71% | 46% | 48.9% | 76% | 11.1% | 51.6% |  | 54.1% | 68.5% | 61.8% | 46.1% | 45.2% | 70.2%
6 | Oc1cc[c]([Hg][Cl])cc1 | 87.8% | 113% | 93.4% | 123% | 88.8% | 161% | -47% (active) | 99.3% | 102% | 130% | 94.3% | 60.2% | 94.2% |  | 116% | 95.4% | 113% | 99.6% | 91.1% | 121%
7 | COc1ccc(OC)c(/C=C/[N+](=O)[O-])c1 | 6.9% (active) | 11.8% | 69.6% | 10.5% | -4.3% (active) | -18% (active) | -64.1% (active) | 28.1% | -75.2% (active) | -51.6% (active) | 19.8% | 4.27% (active) | 24.9% | 5.7% (active) | -88.7% (active) | 13.1% |  | -12% (active) | -11.5% (active) | -6.84% (active)
